# The supplement of paper PMC10981050
# Several values for one entry are separate records, joined by “and”; a condition that tells them apart may be missing. Equal values may be shown once. Where a name gives a salt, the structure may show the parent alone.
# Tests used:
# Assay in all cases: cell viability relative to vehicle control; higher = less cytotoxic
# Conditions in all cases: 10 µM
# K562 = tested on: K562
# Summary of the method: (§1)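 CRISPR-edited mutant clones and isogenic wild-type clones from four leukaemia lines were screened against Selleck bioactive, kinase and epigenetic probe libraries, with identity-inconsistent compounds excluded. Each compound was acoustically dispensed at a single 10 µM dose into 384-well plates holding 2000 cells in 50 µL medium per well. After 48 h the supernatant was removed and CellTiter-Glo luminescence was read. Viability was expressed as percent of the on-plate vehicle control and analysed in Genedata Screener.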
# MARIMO = tested on: MARIMO
# Summary of the method: as §1
# MOLM14 = tested on: MOLM14
# Summary of the method: as §1
# OCI-AML2 = tested on: OCI-AML2
# Summary of the method: as §1
Structure (SMILES),cell viability (K562; SRSF2 genotype: SRSF2 P95H/wt),cell viability (K562; SRSF2 genotype: SRSF2 wt/wt) [%],cell viability (MARIMO; SRSF2 genotype: SRSF2 P95H/wt) [%],cell viability (MARIMO; SRSF2 genotype: SRSF2 wt/wt) [%],cell viability (MOLM14; SRSF2 genotype: SRSF2 P95H/wt) [%],cell viability (MOLM14; SRSF2 genotype: SRSF2 wt/wt) [%],cell viability (OCI-AML2; SRSF2 genotype: P95H/wt) [%],cell viability (OCI-AML2; SRSF2 genotype: wt/wt) [%]
CSc1ccc(C(=O)/C=C/c2cc(C)c(OC(C)(C)C(=O)O)c(C)c2)cc1 [Elafibranor],91.2% and 99.2%,88.1,91.3,91,34.2,30,61.7,57
COc1ccc(-c2cc(=O)c3c(OC)c(OC)c(OC)c(OC)c3o2)cc1OC [Nobiletin (Hexamethoxyflavone)],94.6% and 90.6%,92.6,79.1,82.1,83.3,81.3,74.5,81.5
C[C@H](CCC(=O)NCCS(=O)(=O)O)[C@H]1CC[C@H]2[C@@H]3[C@@H](O)C[C@@H]4C[C@H](O)CC[C@]4(C)[C@H]3CC[C@]12C [Tauroursodeoxycholic Acid],102%,99,99.4,108,107,103,95.8,114
Nc1c(CC(=O)O)cccc1C(=O)c1ccccc1 [Amfenac Sodium (monohydrate)],103% and 98.3%,93.7,94.7,101,91.5,95.9,88.5,99.8
Cc1cc(CN2CCN(c3c(Br)cnc4nc(-c5ccc(N6CCN(C)CC6)cc5)[nH]c34)CC2)no1,19.6% and 18.5%,24.2,88.8,87,0.57,0.62,6.22,1.52
N=C(NOCC(O)CN1CCCCC1)c1cccnc1 (stereo not given),106% and 96.6%,106,104,99.2,108,101,97.6,104
C=C[C@]1(C)C[C@@H](OC(=O)CSCCN(CC)CC)[C@]2(C)[C@H](C)CC[C@]3(CCC(=O)[C@H]32)[C@@H](C)[C@@H]1O [Tiamulin fumarate],85.7% and 84.7%,89.8,93.4,91.3,94.2,93.7,88.6,96.6
O=C(Nc1ccc(S(=O)(=O)Nc2ccccc2Cl)c(Cl)c1)c1ccccn1,98.1% and 99%,99.7,95.6,101,97.6,98.3,103,104
NC(=O)Cc1cccc(C(=O)c2ccccc2)c1N [Nepafenac],96.5% and 95.7%,91.7,93.8,93.8,95.4,96.5,87.7,92.4
O=C1[C@H]2CCCC[C@H]2C(=O)N1CCCCN1CCN(c2nsc3ccccc23)CC1 [Perospirone hydrochloride],70.2% and 74%,73.6,71.2,82.3,78.7,82.5,73.7,75.8
CC1(C)[C@@H](O[C@H]2O[C@H](C(=O)O)[C@@H](O)[C@H](O)[C@H]2O[C@@H]2O[C@H](C(=O)O)[C@@H](O)[C@H](O)[C@H]2O)CC[C@]2(C)[C@H]3C(=O)C=C4[C@@H]5C[C@@](C)(C(=O)O)CC[C@]5(C)CC[C@@]4(C)[C@]3(C)CC[C@@H]12 [Ammonium Glycyrrhizate],97.4% and 102%,99.3,101,101,106,98.9,106,99
CN(C)C(=S)NN=C(c1ccccn1)c1ccccn1,30% and 40.3%,30.9,11.5,20.1,1.77,0.87,10.9,10.6
CCOC(=O)/C=C/c1ccc(O)c(OC)c1 [Ethyl ferulate],98% and 104%,104,92,107,98,101,112,108
CN1C(=O)c2sccc2N(C)c2nc(Nc3ccc(S(N)(=O)=O)cc3)ncc21,14% and 30.1%,63.4,22.4,25.9,5.5,3.55,8.63,10.6
COc1cc2c(cc1OC)[C@@H]1Cc3ccc(OC)c(OC)c3CN1CC2 [Tetrahydropalmatine hydrochloride],89.6% and 96.5%,95.6,91.4,93.7,93.4,101,103,83.9
COc1ccc2c(c1O)-c1c(O)c(OC)cc3c1[C@H](C2)[N+](C)(C)CC3 [Magnoflorine],97.9% and 97.3%,101,98,105,99.3,100,103,107
O=C(Nc1ccc([N+](=O)[O-])cc1O)Nc1ccccc1Br,16.9% and 34.5%,33.9,7.34,8.23,13.5,3.38,8.53,10.4
OCC1OC(Oc2ccc(O)cc2)C(O)C(O)C1O (stereo not drawn) [alpha-Arbutin],99.8% and 105%,98.6,104,111,103,109,98.8,101
C=CC(=O)Nc1cccc(Nc2nc(Nc3ccc(NC4CN(CCF)C4)cc3OC)ncc2C(F)(F)F)c1,55.2% and 53.1%,64.8,22.3,19.6,4.64,10.4,12.3,17.9
CCOC(=O)N1CCN(c2ccc(OC[C@H]3CO[C@](Cn4ccnc4)(c4ccc(Cl)cc4Cl)O3)cc2)CC1 [Elubiol],43.3% and 36.5%,41.8,29.3,28.8,39,21.1,10.3,15.9
